A selection: hits, their analogues and other compounds. The true share with any hit is near 1.6%.
S1P2 blocker: antagonists of human S1P2 receptor; 97,000 compounds, 0.21% hits; inhibition, % at 5 µM; cell-based S1P2 antagonist assay, inhibition at 5 uM; O95136; in the data active means inhibition above about 45%;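 further: CRE beta-lactamase reporter cells expressing human S1P2 stimulated with S1P; 0% = agonist at EC80 alone and 100% = agonist plus reference antagonist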
Target sequence (O95136 whole entry, looked up): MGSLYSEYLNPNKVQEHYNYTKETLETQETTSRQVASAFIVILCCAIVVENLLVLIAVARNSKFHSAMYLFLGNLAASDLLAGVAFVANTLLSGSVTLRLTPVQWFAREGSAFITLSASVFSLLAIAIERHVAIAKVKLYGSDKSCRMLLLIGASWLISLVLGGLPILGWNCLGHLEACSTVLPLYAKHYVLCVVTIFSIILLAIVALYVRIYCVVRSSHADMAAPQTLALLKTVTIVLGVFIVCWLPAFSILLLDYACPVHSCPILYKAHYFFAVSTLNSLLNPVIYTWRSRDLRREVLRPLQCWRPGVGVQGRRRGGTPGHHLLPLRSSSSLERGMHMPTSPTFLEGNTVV
TNFa cytotox: HUVEC cytotoxicity counter-screen, TNF alpha stimulated. HUVEC TNFalpha-stimulated, Hoechst cell count, imaging. cell count reduction, % at 2 µM. 93,000 compounds, 0.17% hits. AID 848;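 active means cell count reduction exceeding the screen mean by over 5 SD, scaled to untreated wells per plate, cut at about 78% in these data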;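 further: cells counted after 24 h of TNF alpha exposure following the 1 h pretreatment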
F-actin modifier: cytoskeleton assembly modification | inhibition, % at 2 µM | 91,000 compounds, 0.18% hits | HUVEC TNFa F-actin phalloidin imaging, high content;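 active means inhibition above the batch mean plus 3 SD and confirmed as a hit by visual image inspection, cut at about 30% in these data, passing the limit was not always enough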
E-sel TNF inh: blocks E-selectin expression induced by TNF alpha; HUVEC TNFa-induced E-selectin immunofluorescence, high content; inhibition, % at 2 µM; 120,000 compounds, 0.71% hits; AID 1246;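 active means inhibition above the batch mean plus 3 SD, and confirmed as a hit on visual image review, cut at about 43% in these data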;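 further: 0% = TNF-stimulated DMSO wells and 100% = unstimulated control wells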
VCAM1 TNFa inh: reduces TNF alpha induced VCAM1 expression in HUVEC. HUVEC TNFa-induced VCAM-1 immunofluorescence, high-content imaging. inhibition, % at 2 µM. 95,000 compounds, 0.48% hits. AID 802;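 active means inhibition above the batch mean plus 3 SD, with images confirmed as a hit by eye, cut at about 37% in these data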;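 further: 0% = TNF-stimulated DMSO wells and 100% = unstimulated control wells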
S1P2 agonist: activates the human S1P2 receptor; activation, % at 4.5 µM; 97,000 compounds, 0.46% hits; S1P2-expressing cell line, agonist reporter read-out; AID 729; in the data active means activation above about 16%;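 further: 0% = vehicle low control and 100% = maximal reference agonist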
* = called active by the depositor; · = not tested or not shown.

SMILES	S1P2 blocker	TNFa cytotox	F-actin modifier	E-sel TNF inh	VCAM1 TNFa inh	S1P2 agonist
CCOC(=O)c1nn(-c2ccccc2)c(C#N)c1NC(=O)c1nn(CC)cc1Br	-22	-3	-5	-21	12	24*
CCOC(=O)N1CCN(C(=O)COc2cccc3c2CCN(Cc2cccc(C)c2)C3=O)CC1	·	·	·	69*	·	·
Cc1ccc(C)c(NC(=O)CSc2nnc3n2CCCCC3)c1	·	·	·	1	·	·
COc1ccc(-c2cc(C(F)(F)F)n3nc(C(=O)Nc4cc(C)on4)cc3n2)cc1OC	11	-1	-15	8	95*	-5
COc1cccc(-c2cc3c(=O)n(-c4ccccc4)c(=S)[nH]c3s2)c1	6	-30	27	66*	18	-5
O=C(COc1ccc(/C=N/NC(=O)C(=O)N2CCCCCC2)cc1)Nc1ccccc1Cl	·	·	·	70*	·	·
COCCn1c(SCC(=O)Nc2nc3ccccc3s2)nnc1-c1ccoc1C	-19	6	-12	-14	0	16*
Cc1ccc(C(=O)OCn2ncc(Cl)c(Cl)c2=O)cc1	80*	5	-24	100*	36*	-5
O=C1CC(N2CCN(Cc3ccc4c(c3)OCO4)CC2)C(=O)N1Cc1ccc(N2CCCC2=O)cc1 (stereo unspecified)	19	92*	32	·	80*	-6
CCSc1nnc(-c2cccs2)o1	4	75	-30	100*	45	-2
CCNc1ccc2c(Cl)cc(=O)oc2c1	47*	12	-2	-36	-11	-5
CCCCNC(=O)C(=O)N/N=C/c1ccc(C(=O)OC)cc1	·	·	·	-3	·	·
O=c1cc(C(Cl)(Cl)Cl)oc2c1ccc1ccccc12	0	30	-10	12	80*	-4
O=S(=O)(/C=C/c1ccccc1)Oc1ccccc1	3	-6	2	-1	14	-7
N#C/C(=C\c1ccc(Cl)cc1Cl)c1n[nH]c(Cn2cncn2)n1	-54	22	-6	-6	-19	0
NC(=S)c1cc2ccc(O)cc2oc1=O	-52	-7	0	-27	2	38*
COc1cccc(N2C(=O)N(c3ccccc3)C3CS(=O)(=O)CC32)c1 (stereo unspecified)	3	-7	46	10	-7	-4
COc1ccc(C2CC(O)(C(C)(C)O)NO2)cc1 (stereo unspecified)	17	-5	·	47*	-8	-6
Cc1ccc(S(=O)(=O)N(c2nc(NC(C)C)nc(NC(C)C)n2)n2cnnc2)cc1	·	·	·	4	·	·
COC(=O)C1=CN(C(C)C)C=C(C(=O)OC)C1c1cccc(OC)c1	-17	-45	17	7	-11	12
CCn1c2ccc(OC)cc2c2nc3ccccc3nc21	-33	-15	-4	-1	13	34*
O=C1C2CCCN2C(c2ccc(Cl)cc2)N1c1nccs1 (stereo unspecified)	6	-5	4	-17	-4	-2
Cc1cc(NC(=O)CSc2n[nH]c(N)n2)no1	·	·	·	67*	·	·
COc1ccccc1NC(=O)CSc1nc2n[nH]c(C)c2c(=N)n1-c1ccccc1Cl	-22	-12	1	-23	26	21*
Fc1ccccc1SCc1nnc(-c2ccccc2Br)o1	·	·	·	68*	·	·
SMILES	S1P2 blocker	TNFa cytotox	F-actin modifier	E-sel TNF inh	VCAM1 TNFa inh	S1P2 agonist
COC(=O)c1c2c(nc3ccccc13)CCC2	-6	-8	11	2	7	-3
O=C1CCCc2c1[nH]c1ccc(Cl)cc21	2	39	-36	0	76*	-4
C=CCNCC(=O)NN=C(c1ccccc1)c1ccccc1	-15	-27	-7	14	3	-4
COC(=O)c1ccc(NC(=O)Cn2nnc3ccccc32)cc1	14	10	-12	-19	16	-10
Cc1ccc(NC(=S)C2=C(O)c3ccccc3N(C)S2(=O)=O)cc1	14	-10	15	16	6	-5
Cc1cccc(-n2c(SCc3cc(=O)n4c(C)cccc4n3)nc3[nH]ncc3c2=O)c1	-30	11	-2	5	0	17*
CC1CN(C(=O)C2CC2)C(C)CN1C(=O)C1CC1 (stereo unspecified)	·	·	·	24	·	·
C=CCN1C(c2ccccc2)=CS/C1=C(\C#N)c1nnc2n1CCCCC2	·	·	·	63*	·	·
COC(=O)CSc1nc2ccc(NC(=O)c3ccccc3C(=O)N3CCOCC3)cc2s1	·	·	·	-12	·	·
O=C(CS(=O)c1ccc(C(F)(F)F)cc1[N+](=O)[O-])Oc1ccc(Cl)cc1 (stereo unspecified)	33	13	27	33	72*	-3
CSc1sc2ccccc2[n+]1CCCS(=O)(=O)[O-]	3	-16	5	·	0	26*
Cc1cc(C(=O)CN2C(=O)c3cccc(N)c3C2=O)c(C)n1Cc1cccs1	0	9	-5	·	14	9
CCn1nc([N+](=O)[O-])c(C(C#N)c2nc3ccccc3n2C)c(Cl)c1=O (stereo unspecified)	·	·	·	-5	·	·
Cc1cccc(C)c1N1CCN(C(=O)N2CCCCC2)CC1	·	·	·	-13	·	·
Cc1c(C(=O)OCC(C)C)[nH]c2c1C(=O)CC(c1ccco1)C2 (stereo unspecified)	2	64	21	·	67*	-1
CCCCOc1ccc(/C=C/C(=O)OCC(=O)NC(=O)NCC(C)C)cc1OCC	·	·	·	84*	·	·
COc1cccc(CNC(=O)C(c2ccc(Cl)cc2)C(C)C)c1 (stereo unspecified)	·	·	·	6	·	·
Cc1cc(/C=N/n2cnnc2)c(C)n1-c1ccc(OCc2ccc(F)cc2)cc1	69*	-17	-1	-31	8	-5
CCOC(=O)NCc1ccc(S(=O)(=O)Nc2c(C)cccc2C)cc1	-17	5	·	2	-3	-9
CCN(CC)c1ccc2c(Cl)cc(=O)oc2c1	47*	-3	0	-4	-45	9
COc1ccc(C(=O)Nc2ccc(N3CCOCC3)cc2)cc1OC	9	-34	-9	·	25	-8
Cc1c(Br)c([N+](=O)[O-])nn1C(C)C(=O)NCc1cccnc1 (stereo unspecified)	1	-52	·	20	16	-1
N#Cc1c(NCc2ccccc2)ccnc1NCc1cccnc1	29	·	38	-18	93*	-2
O=C(CNc1ccccc1OC(F)F)N1CCc2ccccc21	·	·	·	1	·	·
CCCOc1ccc(C(=O)C(CN2CCOCC2)c2ccccc2)cc1 (stereo unspecified)	8	-13	-2	18	50*	-3
SMILES	S1P2 blocker	TNFa cytotox	F-actin modifier	E-sel TNF inh	VCAM1 TNFa inh	S1P2 agonist
Cc1ccc(C2CC(=O)c3cnc(N4CCc5ccccc5C4)nc3C2)cc1 (stereo unspecified)	3	1	-22	-17	11	581*
CCCC(=O)Nc1nc(C)c(-c2csc(Nc3cc(OC)ccc3OC)n2)s1	17	-23	15	-11	18	-6
Cc1cccc(C)c1NC(=O)NC1(C(=O)NCCCN2CCOCC2)CCCCC1	12	-10	16	-8	2	-2
CCn1c(=O)c(C(=O)CN2CCCc3ccccc32)c(N)n(Cc2ccccc2)c1=O	·	·	·	-69	·	·
O=C(CSc1n[nH]c(-c2ccccc2)n1)c1ccccc1	-10	-10	0	·	0	-3
CCc1cc[n+](CC(=O)Nc2ccc(Cl)cc2Cl)cc1	·	·	·	77*	·	·
CNC(=O)c1sc(-c2ccccn2)nc1C	·	·	·	-23	·	·

High-throughput results from PubChem.
